A selection: hits, their analogues and other compounds. The true share with any hit is near 1.3%.
S1P4 antagonist: S1P4 receptor antagonists, primary screen, cell-based; Sphingosine 1-phosphate receptor 4 (Homo sapiens), O95977; S1P4-expressing cells, antagonist mode, reporter read-out; inhibition, % at 4.98 µM; 220,000 compounds, 0.26% hits; in the data active = inhibition above about 29%;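 note: 0% = wells stimulated with agonist and 100% = vehicle wells without agonist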
Calpain2 inh: inhibitors of pig calpain II, primary screen, biochemical, fluorogenic peptide substrate, 1536-well; purified calpain II, 30 min; inhibition, % at 16 µM; 220,000 compounds, 0.37% hits; AID 1236, 2008;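 active = inhibition above about 50%, limit read from the data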
PERK inh: block of dimerizer-induced PERK translation repression, primary screen, PERK inhibitor project, CHO PERK-DD cells, SEAP luminescence, HTS; Eukaryotic translation initiation factor 2-alpha kinase 3 (Homo sapiens), Q9NZJ5; CHO PERK-DD fusion, SEAP luminescence translation reporter; inhibition, % at 5.6 µM; 220,000 compounds, 0.17% hits; AID 1416, 2008;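 active = inhibition above the mean inhibition of all tested compounds plus 3 SD, set separately per screening campaign, cut at about 2.9% in these data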;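 note: PERK kinase domain activated by AP20187 dimerizer at 100 nM; 0% = DMSO with dimerizer and 100% = rapamycin at 8.4 µM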
Target sequence (Q9NZJ5 whole entry, looked up, the tested form may be a part): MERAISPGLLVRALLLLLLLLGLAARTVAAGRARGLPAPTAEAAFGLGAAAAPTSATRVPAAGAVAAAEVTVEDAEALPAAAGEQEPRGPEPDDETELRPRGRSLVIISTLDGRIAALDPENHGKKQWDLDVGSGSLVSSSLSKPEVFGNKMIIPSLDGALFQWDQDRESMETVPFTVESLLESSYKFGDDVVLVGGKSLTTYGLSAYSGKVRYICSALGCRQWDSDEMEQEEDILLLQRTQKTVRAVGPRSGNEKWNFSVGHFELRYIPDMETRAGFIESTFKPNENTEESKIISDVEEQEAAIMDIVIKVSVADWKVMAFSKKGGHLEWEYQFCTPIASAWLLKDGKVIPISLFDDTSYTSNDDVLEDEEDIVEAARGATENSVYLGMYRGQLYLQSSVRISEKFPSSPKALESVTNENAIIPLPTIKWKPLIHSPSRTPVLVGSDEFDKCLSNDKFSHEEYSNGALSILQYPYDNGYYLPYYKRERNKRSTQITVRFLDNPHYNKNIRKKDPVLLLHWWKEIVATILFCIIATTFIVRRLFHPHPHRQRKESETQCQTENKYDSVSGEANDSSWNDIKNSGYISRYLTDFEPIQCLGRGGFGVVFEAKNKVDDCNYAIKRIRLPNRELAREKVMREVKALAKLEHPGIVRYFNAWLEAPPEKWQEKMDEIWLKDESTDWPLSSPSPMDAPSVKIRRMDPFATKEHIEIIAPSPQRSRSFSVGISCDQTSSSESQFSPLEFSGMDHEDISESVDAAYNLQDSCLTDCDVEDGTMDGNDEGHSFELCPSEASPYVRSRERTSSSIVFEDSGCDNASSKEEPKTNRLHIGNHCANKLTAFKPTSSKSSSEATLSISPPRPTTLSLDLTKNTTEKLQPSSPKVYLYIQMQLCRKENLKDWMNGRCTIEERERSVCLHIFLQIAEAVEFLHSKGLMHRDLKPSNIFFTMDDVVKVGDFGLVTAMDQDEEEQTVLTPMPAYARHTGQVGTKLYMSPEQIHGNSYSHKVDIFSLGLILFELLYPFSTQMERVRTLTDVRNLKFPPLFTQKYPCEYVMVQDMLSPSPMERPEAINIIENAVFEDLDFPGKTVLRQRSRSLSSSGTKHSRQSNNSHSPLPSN
S1P3 antagonist: S1P3 receptor antagonists, primary screen, cell-based; Sphingosine 1-phosphate receptor 3 (Homo sapiens), Q99500; CHO S1P3 NFAT-BLA reporter, FRET fluorescence, antagonist mode; inhibition, % at 4.98 µM; 170,000 compounds, 0.27% hits; AID 485, 2006;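 active = inhibition above the plate cutoff, the mean inhibition of test wells on that plate plus 3 SD, cut at about 28% in these data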;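 note: cells challenged with S1P at its EC80 of 0.8 µM; blue over green emission ratio from cleaved BLA substrate after 4 h stimulation; 0% = S1P-stimulated wells and 100% = unstimulated DMSO-only wells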
S1P4 agonist: S1P4 receptor agonists, primary screen, cell-based | Sphingosine 1-phosphate receptor 4 (Homo sapiens), O95977 | S1P4-expressing cell line, agonist reporter assay | activation, % at 4.98 µM | 220,000 compounds, 0.35% hits | AID 1509, 2009; in the data active = activation above about 11%;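 note: 0% = DMSO vehicle and 100% = reference agonist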
S1P4 antag cf: S1P4 receptor antagonists, human, confirmation, cell-based; shares compounds with S1P4 antagonist; inhibition, % at 4.98 µM; AID 1524, 2009; 520 compounds, 71% hits; S1P4-expressing cell line, antagonist mode, reporter read-out; in the data active = inhibition above about 30%
S1P1 antagonist: S1P1 receptor antagonists, human, counter-screen for S1P4 antagonist project, cell-based. shares compounds with S1P4 antagonist. AID 1564, 2009. inhibition, % at 4.98 µM. 520 compounds, 37% hits. cell-based S1P1 antagonist counterscreen, inhibition; in the data active = inhibition above about 40%;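 note: receptor stimulated with S1P near its EC80; 0% = agonist stimulated wells and 100% = vehicle only wells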
* marks the source's active call; other numbers are inactive results.

`CCSCc1nnc(SCC(=O)Nc2ccc(F)cc2)n1CC` gave S1P4 antagonist -6, Calpain2 inh 20, PERK inh 0, S1P3 antagonist 6 and S1P4 agonist -1.
For O=C(NCc1cccnc1)/C(=C/c1ccc(-c2cccc(Cl)c2)o1)S(=O)(=O)c1ccccc1 the results were S1P4 antagonist 65*, Calpain2 inh -106, PERK inh -1, S1P4 agonist 0, S1P4 antag cf 105* and S1P1 antagonist 72*.
Cc1ccc(CN2CCNC(=O)C2CC(=O)N(C)C(C2CC2)C2CC2)o1 (stereo not drawn) was read as S1P4 antagonist -6, Calpain2 inh -11, PERK inh 1, S1P3 antagonist -16 and S1P4 agonist 1.
For CC1(C)CC2CC(C)(CN2C(=S)Nc2ccccc2F)C1 (stereo not drawn) the results were S1P4 antagonist -8, Calpain2 inh -11, PERK inh 0, S1P3 antagonist -2 and S1P4 agonist 3.
`CCn1c(Cl)c(C=O)s/c1=N\S(=O)(=O)c1ccccc1` gave S1P4 antagonist 88*, Calpain2 inh 18, PERK inh 2, S1P3 antagonist 18, S1P4 agonist -3, S1P4 antag cf 120* and S1P1 antagonist 119*.
Screening CCOCCCNC(=O)C(c1ccc(C)cc1)N(Cc1cccs1)C(=O)c1ccccc1O (stereo not drawn) returned S1P4 antagonist 4, Calpain2 inh -17, PERK inh -1, S1P3 antagonist -15 and S1P4 agonist -2.
Cc1c(O)ccc(NC(=O)/C=C/c2ccccc2)c1C was read as S1P4 antagonist 57*, Calpain2 inh -1, PERK inh 1, S1P3 antagonist 10, S1P4 agonist -1, S1P4 antag cf 61* and S1P1 antagonist 13.
For CCCNC(=O)Cn1c(=O)/c(=C\c2ccc(-c3ccc([N+](=O)[O-])cc3)o2)s/c1=C\C(=O)C(C)(C)C the results were S1P4 antagonist -5, Calpain2 inh -18, PERK inh 1, S1P3 antagonist -7 and S1P4 agonist 0.
For Cc1ccc(S(=O)(=O)NCCNC(=O)c2ccccc2)cc1 the results were S1P4 antagonist -3, Calpain2 inh -13, PERK inh -1, S1P3 antagonist -19 and S1P4 agonist -1.
`N#CCCN1CCCc2cc(N=Nc3ccc(C(F)(F)F)cc3)ccc21` gave S1P4 antagonist 31*, Calpain2 inh 18, PERK inh 1, S1P3 antagonist -7, S1P4 agonist -2, S1P4 antag cf 85* and S1P1 antagonist 28.
CCCN1C(=O)/C(=C/c2ccc(OCC(=O)OCC)cc2)NC1=S was read as S1P4 antagonist 30*, Calpain2 inh 2, PERK inh 0, S1P3 antagonist -19, S1P4 agonist -1, S1P4 antag cf 12 and S1P1 antagonist 11.
For Cc1ccc(-n2c(Cc3cccn3C)nnc2SCC(=O)Nc2nnc(C)s2)cc1 the results were S1P4 antagonist -3, Calpain2 inh 3, PERK inh 0, S1P3 antagonist -28 and S1P4 agonist 1.
Screening CCCC(=O)N1CCN(c2ccc(NC(=O)c3ccc([N+](=O)[O-])o3)cc2Cl)CC1 returned S1P4 antagonist 87*, Calpain2 inh 31, PERK inh 1, S1P3 antagonist 6, S1P4 agonist 0, S1P4 antag cf 99* and S1P1 antagonist 49*.
`COc1ccc(C(=O)C(CCC(CNC(C)(C)C)C(=O)c2ccc(OC)cc2)CNC(C)(C)C)cc1` (stereo not drawn) gave S1P4 antagonist 73*, Calpain2 inh 11, PERK inh 0, S1P3 antagonist 18, S1P4 agonist -6, S1P4 antag cf 37* and S1P1 antagonist 22.
For O=[N+]([O-])c1ccccc1C1Nc2cccc3cccc(c23)N1 the results were S1P4 antagonist 59*, Calpain2 inh -10, PERK inh 1, S1P4 agonist -2, S1P4 antag cf 0 and S1P1 antagonist -41.
`COc1ccc(Cl)cc1S(=O)(=O)N1CCN(c2ccc(F)cc2)CC1` gave S1P4 antagonist -34, Calpain2 inh -6, PERK inh 0, S1P3 antagonist 14 and S1P4 agonist -1.
For CCOC(=O)C1(Cc2cccc(F)c2)CCN(Cc2c(C)nn(CC)c2C)CC1 the results were S1P4 antagonist -10, Calpain2 inh -3, PERK inh -2, S1P3 antagonist 10 and S1P4 agonist 1.
Screening O=C(NC(Cc1ccccc1)C(=O)Oc1ccc2c(C(F)(F)F)cc(=O)oc2c1)OCc1ccccc1 (stereo not drawn) returned S1P4 antagonist 30*, Calpain2 inh -446, PERK inh 0, S1P3 antagonist 5, S1P4 agonist 0, S1P4 antag cf 47* and S1P1 antagonist 24.
`COc1ccc(Nc2cc(C)c3ccc(O)cc3n2)cc1` gave S1P4 antagonist 88*, Calpain2 inh 4, PERK inh -2, S1P3 antagonist -6, S1P4 agonist 0, S1P4 antag cf 65* and S1P1 antagonist 30.
CCOc1ccc(S(=O)(=O)N2CCN(C)CC2)c(C)c1C was read as S1P4 antagonist -5, Calpain2 inh 18, PERK inh 0, S1P3 antagonist -10 and S1P4 agonist 0.
`O=S(=O)(c1cc(Cl)ccc1Cl)n1cccn1` gave S1P4 antagonist 10, Calpain2 inh 5, PERK inh 0, S1P3 antagonist 9 and S1P4 agonist 1.
Screening Cc1nc(CNC(=O)CC2C(=O)NCCN2Cc2ccoc2)nc2c1CCCC2 (stereo not drawn) returned S1P4 antagonist -3, Calpain2 inh -15, PERK inh 0, S1P3 antagonist 23 and S1P4 agonist 2.
`CCC(=O)Oc1ccc2c(c1)O/C(=C\c1ccco1)C2=O` gave S1P4 antagonist 29*, Calpain2 inh -211, PERK inh 1, S1P3 antagonist -7, S1P4 agonist 0, S1P4 antag cf 37* and S1P1 antagonist 31.
N=c1n(CCN2CCCCC2)c2ccccc2n1CC(O)c1ccc(Cl)c(Cl)c1 (stereo not drawn) was read as S1P4 antagonist 55*, Calpain2 inh 27, PERK inh -1, S1P4 agonist -3, S1P4 antag cf 58* and S1P1 antagonist 59*.
Screening COC(CNC(=O)c1ccc2c3c(onc13)-c1ccccc1C2=O)OC returned S1P4 antagonist 37*, Calpain2 inh -18, PERK inh -2, S1P3 antagonist -3, S1P4 agonist 6, S1P4 antag cf 114* and S1P1 antagonist 22.
Cc1cccc(C)c1NC(=O)c1ccc(-c2ccc(Cl)cc2Cl)o1 was read as S1P4 antagonist 96*, Calpain2 inh 16, PERK inh 0, S1P4 agonist 1, S1P4 antag cf 111* and S1P1 antagonist -2.
